{"source": "PubChem BioAssay (NCATS)", "key": {"[1]": {"test": "qHTS assay to identify small molecule inhibitors of chordoma cells - UCH-1 (AID 1259355); note: nearly all actives have a fitted effect of over 55% in size", "how_it_was_run": "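800 cells/well, overnight attach; compounds pinned at 15 concs, then auranofin/camptothecin/doxorubicin/rubitecan/topotecan combo added; 48hr 37 C, 5% CO2; CellTiter-Glo, 30min RT, luminescence.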"}, "[2]": {"test": "qHTS assay to identify small molecule inhibitors of chordoma cells - UCH-2 (AID 1259356); note: series mostly up to about 46 µM"}, "[3]": {"test": "P-glycoprotein substrates identified in KB-8-5-11 adenocarcinoma cell line, qHTS therapeutic library screen (AID 1346987); note: nearly all actives have a fitted effect of over 65% in size; note: potency is the fitted concentration of half-maximal effect", "how_it_was_run": "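Compounds are pinned in dose-response onto KB-8-5-11 cells (500 cells/well, colchicine-free medium) and left 72 h at 37 degree C. CellTiter-Glo luminescence then yields AC50 values.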"}, "[4]": {"biological_target": "Atrial natriuretic peptide receptor 1 (Homo sapiens) (UniProt P16066)", "sequence (P16066 whole entry, looked up)": "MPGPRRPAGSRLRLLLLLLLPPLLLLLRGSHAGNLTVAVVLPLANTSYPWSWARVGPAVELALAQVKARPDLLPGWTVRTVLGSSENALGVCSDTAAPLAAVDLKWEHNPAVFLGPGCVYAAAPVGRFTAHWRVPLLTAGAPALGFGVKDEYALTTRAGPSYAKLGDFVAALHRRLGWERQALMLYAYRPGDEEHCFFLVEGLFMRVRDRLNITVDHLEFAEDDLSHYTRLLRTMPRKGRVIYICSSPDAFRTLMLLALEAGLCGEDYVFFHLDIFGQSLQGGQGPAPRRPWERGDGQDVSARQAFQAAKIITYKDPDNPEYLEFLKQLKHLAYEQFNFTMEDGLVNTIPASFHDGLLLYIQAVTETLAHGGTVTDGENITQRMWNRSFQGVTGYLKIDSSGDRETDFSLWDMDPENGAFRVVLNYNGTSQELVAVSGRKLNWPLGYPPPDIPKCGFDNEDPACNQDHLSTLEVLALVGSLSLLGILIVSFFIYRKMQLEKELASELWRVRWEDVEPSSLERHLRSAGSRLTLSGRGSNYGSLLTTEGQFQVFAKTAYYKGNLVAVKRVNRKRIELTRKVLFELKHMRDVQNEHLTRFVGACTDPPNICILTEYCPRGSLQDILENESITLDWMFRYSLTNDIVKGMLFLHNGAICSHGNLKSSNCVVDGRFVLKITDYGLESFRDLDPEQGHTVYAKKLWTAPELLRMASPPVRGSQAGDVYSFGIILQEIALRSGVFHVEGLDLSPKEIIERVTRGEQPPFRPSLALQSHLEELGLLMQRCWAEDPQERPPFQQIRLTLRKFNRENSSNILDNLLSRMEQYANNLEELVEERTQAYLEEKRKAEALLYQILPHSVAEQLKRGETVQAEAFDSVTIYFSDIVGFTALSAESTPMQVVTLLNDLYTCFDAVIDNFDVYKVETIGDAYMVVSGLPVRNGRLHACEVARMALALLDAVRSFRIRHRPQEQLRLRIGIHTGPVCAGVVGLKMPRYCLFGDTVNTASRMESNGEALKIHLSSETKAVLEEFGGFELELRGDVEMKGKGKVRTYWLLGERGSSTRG", "test": "Natriuretic polypeptide receptor (hNpr1) antagonism - Pilot screen (AID 1347049; calls by dose curve;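 note: agonist-evoked cGMP luminescence read 20 min after hNppA addition; series mostly up to about 58 µM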)", "how_it_was_run": "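Receptor antagonism read as cGMP-dependent luminescence in hNpr1/pGS-40F HEK293 cells: pre-read after 30 min compound exposure, post-read 20 min after hNppA agonist at 0.1 nM final, all at room temperature, protected from light; A-71915 titration as control.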"}, "[5]": {"biological_target": "Atrial natriuretic peptide receptor 2 (Homo sapiens) (UniProt P20594)", "sequence (P20594 whole entry, looked up)": "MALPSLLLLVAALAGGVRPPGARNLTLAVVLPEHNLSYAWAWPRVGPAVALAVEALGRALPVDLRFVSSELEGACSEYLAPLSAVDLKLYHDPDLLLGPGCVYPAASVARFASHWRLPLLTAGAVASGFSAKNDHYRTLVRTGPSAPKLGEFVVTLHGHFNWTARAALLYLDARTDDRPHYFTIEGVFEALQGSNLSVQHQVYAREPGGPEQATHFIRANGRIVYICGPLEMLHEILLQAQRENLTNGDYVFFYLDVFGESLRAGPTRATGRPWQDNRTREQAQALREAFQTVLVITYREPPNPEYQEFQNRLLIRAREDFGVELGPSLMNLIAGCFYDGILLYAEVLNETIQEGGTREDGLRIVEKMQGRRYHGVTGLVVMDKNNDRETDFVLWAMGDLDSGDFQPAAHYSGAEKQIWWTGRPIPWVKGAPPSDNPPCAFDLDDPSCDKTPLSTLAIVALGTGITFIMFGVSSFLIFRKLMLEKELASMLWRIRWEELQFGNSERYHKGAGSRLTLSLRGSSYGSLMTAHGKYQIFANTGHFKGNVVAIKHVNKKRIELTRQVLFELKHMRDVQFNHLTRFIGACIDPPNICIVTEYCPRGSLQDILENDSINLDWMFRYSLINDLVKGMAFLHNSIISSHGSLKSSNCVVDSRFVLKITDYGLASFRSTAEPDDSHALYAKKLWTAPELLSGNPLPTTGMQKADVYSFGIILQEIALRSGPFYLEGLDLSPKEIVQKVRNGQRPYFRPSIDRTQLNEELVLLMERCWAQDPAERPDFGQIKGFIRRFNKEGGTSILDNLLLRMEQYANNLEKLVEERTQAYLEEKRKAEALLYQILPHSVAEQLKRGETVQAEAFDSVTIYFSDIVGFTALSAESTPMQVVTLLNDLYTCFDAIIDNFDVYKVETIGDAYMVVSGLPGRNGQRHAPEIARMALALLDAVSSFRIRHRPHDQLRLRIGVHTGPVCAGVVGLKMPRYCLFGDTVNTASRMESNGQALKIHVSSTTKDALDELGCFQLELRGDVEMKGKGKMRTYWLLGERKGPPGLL", "test": "Natriuretic polypeptide receptor (hNpr2) antagonism - Pilot subtype selectivity assay (AID 1347050; calls by dose curve)", "how_it_was_run": "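Antagonist mode: compounds (LOPAC1280, seven 1:5 dilutions) added 30 min before 1 nM hNppC stimulation of hNpr2-HEK293 cGMP-sensor cells; luminescence read before and 20 min after agonist at ambient temperature.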"}, "[6]": {"test": "Natriuretic polypeptide receptor (hNpr1) antagonism - Pilot counterscreen GloSensor control cell line (AID 1347045; calls by dose curve; note: series mostly up to about 38 µM)", "how_it_was_run": "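Control counterscreen: luciferase cGMP-biosensor HEK293 cells (no Npr1) received compound for 30 min at room temperature after GloSensor substrate loading. Luminescence was measured before and 20 min after soluble guanylyl cyclase activation by 50 uM nitroprusside.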"}, "[7]": {"test": "P-glycoprotein substrates identified in KB-3-1 adenocarcinoma cell line, qHTS therapeutic library screen (AID 1346986); note: nearly all actives have a fitted effect of over 60% in size", "how_it_was_run": "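Viability read by CellTiter-Glo after 72 h compound exposure in dose-response of KB-3-1 and KB-8-5-11 (P-gp-high) cells. Hits needed AC50 < 10 uM, >50% maximum response and curve class -1.1 to -2.4. Cherry-picks retested ± tariquidar, including pcDNA/MDR-19 HEK-293 pair.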"}, "[8]": {"test": "Identifying Small Molecule Inhibitors of Pancreatic Cancer Stem Cells (SN12C, Spheroid) (AID 1259360); note: potency is the fitted concentration of half-maximal effect", "conditions": "Potency: SN12C spheroid viability", "how_it_was_run": "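Viability is scored by CellTiter-Glo luminescence 48 h after dosing, expressed as percent activity against vehicle and no-cell references. Spheroid formats rely on cells cultured 14 days in stem cell media beforehand.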"}}, "note": "Results filed as inconclusive are left out. Entries that show only a call come without a potency. Calls of active or inactive are those of the source. Unless noted, calls come from the whole dose curve; as a rule, active = well fitted curve in the direction sought with a large enough effect; inconclusive = small, poorly fitted or top-dose-only effect, or another doubt; inactive = no such curve, though single readings can be large; an effect the other way counts as inactive or inconclusive."}
{"smiles": "NC(N)=Nc1nc(CSCC/C(N)=N/S(N)(=O)=O)cs1", "values": [{"measurement": "Potency", "setting": "[1]", "value": "inactive"}, {"measurement": "outcome", "setting": "[2]", "value": "inactive"}, {"measurement": "Potency", "setting": "[3]", "value": "inactive"}, {"measurement": "outcome", "setting": "[4]", "value": "inactive"}, {"measurement": "outcome", "setting": "[5]", "value": "inactive"}]}
{"smiles": "OC[C@@H](O)[C@H](O)[C@H](O)[C@@H](O)CO", "values": [{"measurement": "Potency", "setting": "[1]", "value": "inactive"}, {"measurement": "outcome", "setting": "[2]", "value": "inactive"}, {"measurement": "Potency", "setting": "[3]", "value": "inactive"}]}
{"smiles": "CCCNC(=O)NS(=O)(=O)c1ccc(Cl)cc1", "values": [{"measurement": "Potency", "setting": "[1]", "value": "inactive"}, {"measurement": "outcome", "setting": "[2]", "value": "inactive"}, {"measurement": "Potency", "setting": "[3]", "value": "inactive"}, {"measurement": "Potency", "setting": "[6]", "value": "inactive"}, {"measurement": "outcome", "setting": "[4]", "value": "inactive"}, {"measurement": "outcome", "setting": "[5]", "value": "inactive"}]}
{"smiles": "CCN1CCC[C@H]1CNC(=O)c1cc(S(N)(=O)=O)ccc1OC", "values": [{"measurement": "Potency", "setting": "[1]", "value": "inactive"}, {"measurement": "outcome", "setting": "[2]", "value": "inactive"}, {"measurement": "Potency", "setting": "[7]", "value": "inactive"}, {"measurement": "Potency", "setting": "[3]", "value": "inactive"}, {"measurement": "Potency", "setting": "[6]", "value": "inactive"}, {"measurement": "outcome", "setting": "[4]", "value": "inactive"}, {"measurement": "outcome", "setting": "[5]", "value": "inactive"}]}
{"smiles": "COC(=O)[C@@H]1[C@H]2C[C@H]3c4[nH]c5ccccc5c4CCN3C[C@@H]2CC[C@@H]1O", "values": [{"measurement": "Potency", "setting": "[1]", "value": "inactive"}, {"measurement": "outcome", "setting": "[2]", "value": "inactive"}, {"measurement": "Potency", "setting": "[3]", "value": "inactive"}, {"measurement": "outcome", "setting": "[4]", "value": "inactive"}, {"measurement": "outcome", "setting": "[5]", "value": "inactive"}]}
{"smiles": "CC(=O)N[C@@H](CS)C(=O)O", "values": [{"measurement": "Potency", "setting": "[1]", "value": "inactive"}, {"measurement": "outcome", "setting": "[2]", "value": "inactive"}, {"measurement": "Potency", "setting": "[3]", "value": "inactive"}, {"measurement": "Potency", "setting": "[6]", "value": "inactive"}, {"measurement": "outcome", "setting": "[4]", "value": "inactive"}, {"measurement": "outcome", "setting": "[5]", "value": "inactive"}]}
{"smiles": "O=C(O)CCc1nc(-c2ccccc2)c(-c2ccccc2)o1", "values": [{"measurement": "Potency", "setting": "[1]", "value": "inactive"}, {"measurement": "outcome", "setting": "[2]", "value": "inactive"}, {"measurement": "Potency", "setting": "[7]", "value": "inactive"}, {"measurement": "Potency", "setting": "[3]", "value": "inactive"}, {"measurement": "Potency", "setting": "[6]", "value": "inactive"}, {"measurement": "outcome", "setting": "[4]", "value": "inactive"}, {"measurement": "outcome", "setting": "[5]", "value": "inactive"}]}
{"smiles": "CC1=C(/C=C/C(C)=C/C=C/C(C)=C/C(=O)Nc2ccc(O)cc2)C(C)(C)CCC1", "values": [{"measurement": "Potency", "setting": "[1]", "value": "inactive"}, {"measurement": "outcome", "setting": "[2]", "value": "inactive"}, {"measurement": "Potency", "setting": "[8]", "value": "23.5 µM (active)"}, {"measurement": "Potency", "setting": "[3]", "value": "23.1 µM (active)"}, {"measurement": "Potency", "setting": "[6]", "value": "inactive"}, {"measurement": "outcome", "setting": "[4]", "value": "inactive"}, {"measurement": "outcome", "setting": "[5]", "value": "inactive"}]}
{"smiles": "C[N+](C)(C)CCCCCC[N+](C)(C)C", "values": [{"measurement": "Potency", "setting": "[1]", "value": "inactive"}, {"measurement": "outcome", "setting": "[2]", "value": "inactive"}, {"measurement": "Potency", "setting": "[6]", "value": "inactive"}, {"measurement": "outcome", "setting": "[4]", "value": "inactive"}, {"measurement": "outcome", "setting": "[5]", "value": "inactive"}]}
{"smiles": "CC(C)NCC(O)COc1cccc2[nH]ccc12", "note": "(centres undefined)", "values": [{"measurement": "Potency", "setting": "[1]", "value": "inactive"}, {"measurement": "outcome", "setting": "[2]", "value": "inactive"}, {"measurement": "Potency", "setting": "[3]", "value": "inactive"}, {"measurement": "Potency", "setting": "[6]", "value": "inactive"}, {"measurement": "outcome", "setting": "[4]", "value": "inactive"}, {"measurement": "outcome", "setting": "[5]", "value": "inactive"}]}
{"smiles": "CC(=O)O[C@]1(C(C)=O)CC[C@H]2[C@@H]3C=C(Cl)C4=CC(=O)[C@@H]5C[C@@H]5[C@]4(C)[C@H]3CC[C@@]21C", "values": [{"measurement": "Potency", "setting": "[1]", "value": "inactive"}, {"measurement": "outcome", "setting": "[2]", "value": "inactive"}, {"measurement": "outcome", "setting": "[4]", "value": "inactive"}, {"measurement": "outcome", "setting": "[5]", "value": "inactive"}]}
{"smiles": "C[N+]1(C)[C@@H]2CC(OC(=O)[C@H](CO)c3ccccc3)C[C@H]1[C@H]1O[C@@H]12", "note": "(some centres undefined)", "values": [{"measurement": "Potency", "setting": "[1]", "value": "inactive"}, {"measurement": "outcome", "setting": "[2]", "value": "inactive"}, {"measurement": "Potency", "setting": "[3]", "value": "inactive"}]}
{"smiles": "CCCCC1C(=O)N(c2ccccc2)N(c2ccccc2)C1=O", "values": [{"measurement": "Potency", "setting": "[1]", "value": "inactive"}, {"measurement": "outcome", "setting": "[2]", "value": "inactive"}, {"measurement": "Potency", "setting": "[3]", "value": "inactive"}, {"measurement": "outcome", "setting": "[4]", "value": "inactive"}, {"measurement": "outcome", "setting": "[5]", "value": "inactive"}]}
{"smiles": "O=C(NCCN1CCOCC1)c1ccc(Cl)cc1", "values": [{"measurement": "Potency", "setting": "[1]", "value": "inactive"}, {"measurement": "outcome", "setting": "[2]", "value": "inactive"}, {"measurement": "Potency", "setting": "[3]", "value": "inactive"}, {"measurement": "Potency", "setting": "[6]", "value": "inactive"}, {"measurement": "outcome", "setting": "[4]", "value": "inactive"}, {"measurement": "outcome", "setting": "[5]", "value": "inactive"}]}
{"smiles": "O=C(O)c1cc(-c2ccccc2)nc2ccccc12", "values": [{"measurement": "Potency", "setting": "[1]", "value": "inactive"}, {"measurement": "outcome", "setting": "[2]", "value": "inactive"}, {"measurement": "Potency", "setting": "[3]", "value": "inactive"}]}
{"smiles": "O=C1NC(=O)C(c2ccccc2)(c2ccccc2)N1", "values": [{"measurement": "Potency", "setting": "[1]", "value": "inactive"}, {"measurement": "outcome", "setting": "[2]", "value": "inactive"}, {"measurement": "Potency", "setting": "[3]", "value": "inactive"}, {"measurement": "Potency", "setting": "[6]", "value": "inactive"}, {"measurement": "outcome", "setting": "[4]", "value": "inactive"}, {"measurement": "outcome", "setting": "[5]", "value": "inactive"}]}
{"smiles": "C[C@@H](O)[C@H]1C(=O)N2C(C(=O)O)=C(S[C@@H]3CN[C@H](C(=O)N(C)C)C3)[C@H](C)[C@H]12", "values": [{"measurement": "Potency", "setting": "[1]", "value": "inactive"}, {"measurement": "outcome", "setting": "[2]", "value": "inactive"}, {"measurement": "Potency", "setting": "[3]", "value": "inactive"}]}
{"smiles": "CN(C)CCC(c1ccccc1)c1ccccn1", "note": "(centres undefined)", "values": [{"measurement": "Potency", "setting": "[1]", "value": "inactive"}, {"measurement": "outcome", "setting": "[2]", "value": "inactive"}, {"measurement": "Potency", "setting": "[3]", "value": "inactive"}, {"measurement": "Potency", "setting": "[6]", "value": "inactive"}, {"measurement": "outcome", "setting": "[4]", "value": "inactive"}, {"measurement": "outcome", "setting": "[5]", "value": "inactive"}]}
{"smiles": "CCn1cc(C(=O)O)c(=O)c2ccc(C)nc21", "values": [{"measurement": "Potency", "setting": "[1]", "value": "inactive"}, {"measurement": "outcome", "setting": "[2]", "value": "inactive"}, {"measurement": "Potency", "setting": "[3]", "value": "inactive"}, {"measurement": "Potency", "setting": "[6]", "value": "inactive"}, {"measurement": "outcome", "setting": "[4]", "value": "inactive"}, {"measurement": "outcome", "setting": "[5]", "value": "inactive"}]}
{"smiles": "O=c1[nH]cnc2c1ncn2[C@H]1CC[C@@H](CO)O1", "values": [{"measurement": "Potency", "setting": "[1]", "value": "inactive"}, {"measurement": "outcome", "setting": "[2]", "value": "inactive"}, {"measurement": "Potency", "setting": "[3]", "value": "inactive"}]}
{"smiles": "CCN(CC)CCNC(=O)c1ccc(N)cc1", "values": [{"measurement": "Potency", "setting": "[1]", "value": "inactive"}, {"measurement": "outcome", "setting": "[2]", "value": "inactive"}, {"measurement": "Potency", "setting": "[7]", "value": "inactive"}, {"measurement": "Potency", "setting": "[3]", "value": "inactive"}, {"measurement": "Potency", "setting": "[6]", "value": "inactive"}, {"measurement": "outcome", "setting": "[4]", "value": "inactive"}, {"measurement": "outcome", "setting": "[5]", "value": "inactive"}]}
